Screening data from PubChem.
FLuc inh: Photinus pyralis luciferase inhibition; P08659; purified P. pyralis luciferase, luminescence, biochemical; Potency, µM (highest dose often 115 µM), actives largely listed as inhibitors; actives 2.5% (n = 76,000); note: nearly all actives have a fitted effect of over 65% in size
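Inhibitors were tested against purified firefly luciferase in a biochemical, low-substrate format (both substrates at 10uM) and luminescence measured with a CCD imager.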
HEK293 tox: HEK 293 cell cytotoxicity | actives 6.6% (n = 94,000) | HEK 293 viability, ATP luminescence (CellTiter-Glo), 48-72 h | Potency, µM (doses to about 115 µM), actives largely listed as inhibitors; note: nearly all actives have a fitted effect of over 60% in size
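Pintool-delivered compounds were incubated with HEK 293 cells (250 cells/well) at 37 degree Celsius for 48 or 72 hr. ATP-dependent luminescence (CellTiter-Glo) then reported remaining viable cells.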
NPR1 antag: antagonists of human natriuretic peptide receptor Npr1 | P16066 | HEK293 hNpr1 GloSensor cGMP, ANP-stimulated luminescence | Potency, µM (top dose mostly 46.3 µM), most hits filed as inhibitors | actives 1.6% (n = 76,000) | AID 1347048; calls by dose curve; note: nearly all actives have a fitted effect of over 60% in size
Target sequence (P16066 whole entry, looked up): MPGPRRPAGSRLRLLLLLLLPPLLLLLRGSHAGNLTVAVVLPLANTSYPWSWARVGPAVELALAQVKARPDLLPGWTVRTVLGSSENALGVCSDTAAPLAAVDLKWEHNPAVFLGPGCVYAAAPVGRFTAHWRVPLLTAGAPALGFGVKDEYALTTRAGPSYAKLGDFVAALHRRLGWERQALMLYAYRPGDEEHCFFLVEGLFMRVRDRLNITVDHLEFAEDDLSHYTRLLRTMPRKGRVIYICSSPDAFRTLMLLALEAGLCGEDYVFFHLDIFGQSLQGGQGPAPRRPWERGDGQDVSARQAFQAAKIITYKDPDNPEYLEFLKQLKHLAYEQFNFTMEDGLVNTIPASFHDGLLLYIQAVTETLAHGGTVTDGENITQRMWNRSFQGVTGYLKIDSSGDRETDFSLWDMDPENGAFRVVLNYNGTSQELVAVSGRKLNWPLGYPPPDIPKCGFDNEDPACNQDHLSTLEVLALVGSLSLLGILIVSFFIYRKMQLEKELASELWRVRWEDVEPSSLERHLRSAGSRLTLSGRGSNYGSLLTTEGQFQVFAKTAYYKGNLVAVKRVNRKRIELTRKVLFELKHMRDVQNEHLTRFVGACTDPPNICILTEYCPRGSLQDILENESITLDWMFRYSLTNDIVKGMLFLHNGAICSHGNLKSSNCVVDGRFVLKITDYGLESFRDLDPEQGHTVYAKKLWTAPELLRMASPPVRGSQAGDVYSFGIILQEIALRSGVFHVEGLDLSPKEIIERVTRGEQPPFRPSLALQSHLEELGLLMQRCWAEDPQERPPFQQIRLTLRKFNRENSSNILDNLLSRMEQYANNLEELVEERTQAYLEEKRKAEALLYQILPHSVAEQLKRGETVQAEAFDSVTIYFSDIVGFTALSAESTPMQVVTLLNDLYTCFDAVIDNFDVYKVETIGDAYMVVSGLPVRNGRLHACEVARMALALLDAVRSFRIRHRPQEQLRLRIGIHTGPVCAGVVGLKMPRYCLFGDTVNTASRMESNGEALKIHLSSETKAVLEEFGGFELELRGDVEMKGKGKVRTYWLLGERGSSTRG
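HEK293 cells stably expressing human Npr1 and cGMP GloSensor pGS-40F, loaded 2 h with 2% GloSensor reagent, given compound 30 min at room temperature. Luminescence read before and 20 min after 0.1 nM hNppA.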
SNCA expr inh: SNCA gene expression inhibition; HEK-293 SNCA-luciferase knock-in, luminescence, 24 h; Potency, µM (top dose mostly 57.2 µM), actives largely listed as inhibitors; actives 0.17% (n = 140,000); AID 1671194; note: nearly all actives have a fitted effect of over 45% in size
SNCA viab count: counter-screen for SNCA expression inhibitors: cell viability; Potency, µM (series often up to 57.1 µM), most hits filed as cytotoxic; AID 1671193; actives 0.12% (n = 150,000); HEK-293-SNCA-luc viability, GF-AFC fluorescence, 24 h; note: nearly all actives have a fitted effect of over 30% in size
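Cytotoxicity counterscreen: after 24 h compound treatment of genome-edited SNCA-luciferase HEK-293 cells, live-cell protease substrate GF-AFC read by fluorescence after 30 min; activity scaled between DMSO (0%) and medium-only (-100%), curves Hill-fitted.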
3T3 cytotox: kills NIH 3T3 cells; Potency, µM (series often up to 96.7 µM), hits mostly inhibitors; NIH 3T3 viability, CellTiter-Glo ATP luminescence, 48-72 h; actives 4.3% (n = 94,000); AID 1345082; note: nearly all actives have a fitted effect of over 55% in size
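Mouse fibroblast NIH 3T3 cells, 400 per well, received compound via pintool and were incubated for 48 or 72 hr prior to CellTiter-Glo ATP luminescence measurement.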
A number is an active result; i = inactive; ? = inconclusive; nt = no result given; ! = not active in a repeat; [ ] = dose if it differs, or a comment. An excerpt weighted towards active compounds, which were near 7.4% of everything screened. Unless noted, calls come from the whole dose curve; as a rule, active = well fitted curve in the direction sought with a large enough effect; inconclusive = small, poorly fitted or top-dose-only effect, or another doubt; inactive = no such curve, though single readings can be large; an effect the other way counts as inactive or inconclusive.

SMILES	FLuc inh	HEK293 tox	NPR1 antag	SNCA expr inh	SNCA viab count	3T3 cytotox
CNC(=O)c1cc2cc(-c3c(C)noc3C)nc(-c3cccc(CO)c3)c2o1	i	?	i	i	i	?
CN(C)c1cccc(-c2cc3c(cn2)CN(Cc2cccnc2)CCN3)c1	?	?	i	i	i	?
CN(C)c1ccc(C(=O)N2CCC(Cc3nc(-c4cnccn4)no3)CC2)cc1	i	i	i	i	i	i
O=C1c2c(nc(COc3ccccc3)n2Cc2ccccc2)NCCN1CCOc1ccccc1	i	32µM	i	i	i	?
CCN1c2cc(C(=O)Nc3ccc(C)cc3Cl)ccc2C(=O)N2CCCCCC21 (stereo unspecified)	i	50µM	i	i	?	?
Cc1ccncc1C(=O)N1CCC(Oc2ccccc2-c2nc(C3CC3)no2)C1 (stereo unspecified)	nt	?	nt	i	i	i
COc1ccc2c(c1)CN(CC1CC1)C(=O)CCN2C[C@@H](O)COCc1ccccc1	nt	i	nt	nt	nt	?
Cc1ccc(C(=O)N2c3ccccc3CC2c2nc(C3CC3)no2)cn1 (stereo unspecified)	nt	i	nt	i	i	i
COCCN(C)C(=O)c1ccc2c(c1)NC(C)(COc1cccnc1)CO2 (stereo unspecified)	i	?	?	i	i	?
c1cc(-c2nc3c(c(NCc4cn5c(n4)SCC5)n2)CCNCC3)ccn1	i	20µM	i	i	i	?
Cc1nn(-c2ccccc2)c2c1C(C1CC1)N(CC1CN(C(=O)C3CC3)C1)C2=O (stereo unspecified)	nt	?	nt	nt	nt	10µM
COc1ccc(CNC(=O)N2CCc3nc(-c4ccccc4)[nH]c3C2)cc1	nt	?	nt	i	i	?
Cn1ccc(Nc2nccc3c(=O)cc(-c4cn[nH]c4)oc23)n1	i	?	i	?	i	79µM
Cc1ccc(NC(=O)c2cc3c(s2)CN(C2CC2)C3)cc1	8.9µM	?	i	i	i	?
COc1ccc(CNC(=O)C2CCN(c3nccc(Nc4ccccc4Cl)n3)CC2)cc1	nt	25.1µM	nt	i	i	35.5µM
COc1ccc(F)cc1-c1ccc(CN2CCC(NC(=O)c3ccccn3)C2)cc1 (stereo unspecified)	nt	?	nt	nt	nt	45µM
O=C1CC2(CCN(C(=O)C3CCN(C(=O)c4ccc(F)cc4)CC3)CC2)Oc2ccccc2N1	nt	?	nt	i	i	i
O=C(Nc1cccc(F)c1)N1CCc2c(c3ccccc3n2CC2CC2)C1	i	45µM	i	i	?	25µM
O=C(O)c1cccc(CN2CC(COc3ccccc3)C3(C2)CN(c2ccccc2)C3)c1 (stereo unspecified)	i	?	i	i	i	i
CC1(C)[C@H](Cc2cc(CN3CCOCC3)on2)C[C@@H]1NCc1ccc(CO)o1	i	i	i	i	i	i
Cc1ccccc1-c1[nH]nc2ncc(-c3ccccc3F)nc12	i	50µM	i	i	i	?
COc1ccc(-c2cc(N3CCCC(NC(=O)c4ccccc4Br)C3)n[nH]2)cc1 (stereo unspecified)	?	?	i	i	i	?
COCCOCC(=O)N1CCC2(CC1)CC(N(C1CC1)S(C)(=O)=O)CCO2 (stereo unspecified)	nt	i	nt	i	i	i
Cn1ccc2c(C(=O)NCc3cccnc3)nc(-c3cccnc3)cc21	i	i	i	i	i	25µM
Cn1ncc2c(C(=O)NCCc3ccccc3F)cc(-c3ccc(F)cc3)nc21	nt	32µM	nt	i	i	?
SMILES	FLuc inh	HEK293 tox	NPR1 antag	SNCA expr inh	SNCA viab count	3T3 cytotox
COC1CCC12CCN(C(=O)CCCc1ccccc1)CC2 (stereo unspecified)	nt	i	nt	i	i	i
COC(=O)CNC(=O)c1cc(-c2ccccc2F)nc2c1cnn2C	nt	i	nt	nt	nt	?
CO[C@H]1C(=O)N(C2CCN(C(=O)c3nccc4ccccc34)CC2)[C@H]1c1ccncc1	nt	?	nt	i	i	?
CCC(C)S(=O)(=O)c1oc(-c2ccc(F)cc2)nc1S(=O)(=O)c1ccc(F)cc1 (stereo unspecified)	nt	nt	nt	?	28µM	nt
CCOc1cccc(CN2CCCC23Cc2ccccc2CNC3=O)c1 (stereo unspecified)	nt	79µM!	nt	i	i	?
COc1cccc(C(=O)N2CCc3nc(C(C)C)nc(-c4ccc(O)cc4)c3CC2)c1	nt	i	nt	i	i	?
CN1CC[C@@H](c2c(O)cc(O)c3c(=O)cc(-c4ccccc4Cl)oc23)[C@@H](O)C1	nt	nt	nt	0.22µM	?	nt
CC(C)(C)c1nnc2ccc(C(=O)NCCc3ccccc3F)cn12	nt	i	nt	i	i	i
COc1ccc2[nH]c3c(c2c1)CCN(C)C31CCN(C(=O)COc2ccc(F)cc2)CC1	i	?	i	i	i[12.5 µM]	?
CCCC(=O)NC1CCN(c2ccnc3ccnn23)C1 (stereo unspecified)	nt	?	nt	i	i	i
COc1ccc(CN2CC(Oc3ccccc3C(=O)NCc3ccccc3)C2)c(OC)c1	i	50µM	?	i	i	?
O=C1Cc2c(-c3ccccc3Cl)n[nH]c2CN1Cc1ccccn1	i	i	i	i	i	79.4µM
O=C(c1ccccc1)N1CCC2(CC1)C(=NC1CCCCC1)NC(=O)N2c1cc(F)cc(F)c1	nt	i	nt	i	i	32µM
O=C(NCCc1ccc(F)cc1)C1CCCCN1Cc1ccc(-c2cccs2)cc1 (stereo unspecified)	nt	22µM	nt	?	i	?
CC(C)(Oc1nn(Cc2cccc(Cl)c2)c2ccccc12)C(=O)N1CC(O)C1	i	?	?	i	i	?
CO[C@H]1CN(C2CCN(C(=O)CCC3CCCC3)CC2)[C@H]1c1ccncc1	nt	?	nt	i	i	i
COC(=O)c1ccc2nc(C[C@@H]3C[C@@H](C(C)C)[C@H](CNCc4ccccc4F)C=C3C)[nH]c2c1	i	?	i	i	i	22µM
CC(C)N1CCC2(CC1)CN(C(=O)c1cnccn1)Cc1ccccc1O2	nt	i	nt	?	i	i
Clc1ccc(-c2cnc3n[nH]c(-c4ccccc4)c3n2)cc1	i	79µM	i	?	i	28µM
CC(=O)c1ccc(NC(=O)N2Cc3[nH]cnc3C[C@H]2c2nc(-c3ccc(F)cc3)no2)cc1	?	i	i	i	i	89µM
CC(C)Cc1noc(-c2ccc(N3CCCC(C(C)(C)O)C3)nc2)n1 (stereo unspecified)	i	?	i	i	i	?
O=[N+]([O-])c1ccc2c(c1)S(=O)(=O)C=C2	nt	nt	nt	5µM	?	nt
N#CC1CCN(C(=O)C2CCN(Cc3ccccc3-c3ccccc3F)CC2)CC1	nt	?	nt	i	i	?
Cn1ccnc1CN1CCCC12CCN(c1ccc(C(F)(F)F)cn1)CC2	i	50.1µM	i	i	i	?
O=C(C1CCCN1C(=O)c1ccccc1F)N1CCC(c2nc3ccncc3[nH]2)C1 (stereo unspecified)	nt	i	nt	i	i	i
O=C(c1cccs1)N1CCC[C@H]1c1nc(-c2ccccc2)no1	i	?	i	i	i	i
O=C(CCc1ccc(CC2CCN(Cc3ccncc3)CC2)cc1)NC1CC1	nt	?	nt	i	i	i
